PubChem BioAssay (NCATS)
Inconclusive results are not listed. Calls of active or inactive are those of the source. Unless noted, calls follow the shape of the dose curve; as a rule, active = well fitted curve in the direction sought with a large enough effect; inconclusive = small, poorly fitted or top-dose-only effect, or another doubt; inactive = no such curve, though single readings can be large; an effect the other way counts as inactive or inconclusive.

How the values were obtained:
[1] = Inducers of the Endoplasmic Reticulum Stress Response (ERSR) in human glioma: Validation (AID 504836)
Method in brief: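 Stably transfected U87-MG human glioma cells carrying a GRP78-based luminescent sensor were seeded at 1000 cells/well, pin-dosed with compounds and incubated 16 h. Luciferase reagent was then added, and end-point luminescence was read after 10 min at room temperature.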

[2] = qHTS for Inhibitors of the Functional Ribonucleoprotein Complex (vRNP) of Lassa (LASV) Arenavirus: LASV Primary Screen - GLuc reporter signal (AID 1347082; calls by dose curve; tested in HEK293 reporter line; also: series mostly up to about 57 µM; nearly all actives have a fitted effect of over 60% in size)
[3] = Cytotoxicity counterscreen for inhibitors of SARS-CoV-2 cell entry (AID 1645845; calls by dose curve; also: series mostly up to about 57 µM; nearly all actives have a fitted effect of over 50% in size)
Method in brief: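 After a 15 min room-temperature ATPLite 1step step, luminescence reflected ATP remaining in HEK293-ACE2 cells exposed to compound for 1 h plus 48 h at 37 C, with percent activity set by cell and no-cell controls.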

[4] = qHTS for Inhibitors of the Functional Ribonucleoprotein Complex (vRNP) of Lassa (LASV) Arenavirus: Viability assay - alamar blue signal for LASV Primary Screen (AID 1347083; calls by dose curve; tested in HEK293 reporter line; also: nearly all actives have a fitted effect of over 80% in size; also: potency is read from the fitted curve at half-maximal effect)
[5] = Validation screen for inhibitors of Lassa infection (AID 463096; calls by dose curve)
[6] = qHTS for Inhibitors of the Functional Ribonucleoprotein Complex (vRNP) of Lymphocytic Choriomeningitis Arenaviruses (LCMV): Viability assay - alamar blue signal for LCMV Primary Screen (AID 1347085; calls by dose curve; tested in HEK293 reporter line; also: nearly all actives have a fitted effect of over 80% in size; also: potency is read from the fitted curve at half-maximal effect)
[7] = molecular target: Alpha-galactosidase (Coffea arabica) (UniProt Q42656); experiment: Counterscreen for Glucocerebrosidase Inhibitors: qHTS Assay for Coffee Bean alpha-Galactosidase at pH 4.5 (AID 957); also: series mostly up to about 77 µM
Method in brief: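 Fluorogenic qHTS at pH 4.5 (citrate buffer with Tween-20): 2 nM enzyme, 80 uM 4-MU-alpha-galactoside substrate, compound titrated 0.7 nM to 77 uM, 20 min room temperature. Glycine/NaOH stop; 4-MU read Ex 365/Em 440; Hill-equation AC50 against no-enzyme and enzyme controls.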

[8] = molecular target: Alpha-galactosidase (Coffea arabica) (UniProt Q42656); experiment: Counterscreen for Glucocerebrosidase Inhibitors: qHTS Assay for Coffee Bean alpha-Galactosidase at pH 5.9 (AID 998)
Method in brief: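 In 50 mM citric acid pH 5.9 with 0.005% Tween-20, coffee bean enzyme hydrolyses 80 uM 4-MU alpha-D-galactopyranoside over 20 min at RT. Activity is normalized to controls; AC50 comes from Hill-modelled concentration-response data.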

[9] = molecular target: Voltage-gated inwardly rectifying potassium channel KCNH2 (Homo sapiens) (UniProt Q12809); experiment: qHTS Assay for Small Molecule Inhibitors of the Human hERG Channel Activity (AID 588834);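 also: potency is read from the fitted curve at half-maximal effect; lower thallium flux fluorescence means stronger hERG block; nearly all actives have a fitted effect of over 50% in size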
Method in brief: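 Homogeneous FluxOR thallium flux assay using hERG-expressing U2OS cells (BacMam). Compound treatment about 10 minutes preceded stimulation; reduced fluorescence taken as channel block.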

[10] = molecular target: Nucleoprotein (Lymphocytic choriomeningitis virus (strain Armstrong)) (UniProt P09992); experiment: qHTS for Inhibitors of the Functional Ribonucleoprotein Complex (vRNP) of Lymphocytic Choriomeningitis Arenaviruses (LCMV): LCMV Primary Screen - GLuc reporter signal (AID 1347086; calls by dose curve; also: nearly all actives have a fitted effect of over 70% in size; also: potency is read from the fitted curve at half-maximal effect)
Nucleoprotein (Lymphocytic choriomeningitis virus (strain Armstrong)), sequence (P09992 whole entry, looked up): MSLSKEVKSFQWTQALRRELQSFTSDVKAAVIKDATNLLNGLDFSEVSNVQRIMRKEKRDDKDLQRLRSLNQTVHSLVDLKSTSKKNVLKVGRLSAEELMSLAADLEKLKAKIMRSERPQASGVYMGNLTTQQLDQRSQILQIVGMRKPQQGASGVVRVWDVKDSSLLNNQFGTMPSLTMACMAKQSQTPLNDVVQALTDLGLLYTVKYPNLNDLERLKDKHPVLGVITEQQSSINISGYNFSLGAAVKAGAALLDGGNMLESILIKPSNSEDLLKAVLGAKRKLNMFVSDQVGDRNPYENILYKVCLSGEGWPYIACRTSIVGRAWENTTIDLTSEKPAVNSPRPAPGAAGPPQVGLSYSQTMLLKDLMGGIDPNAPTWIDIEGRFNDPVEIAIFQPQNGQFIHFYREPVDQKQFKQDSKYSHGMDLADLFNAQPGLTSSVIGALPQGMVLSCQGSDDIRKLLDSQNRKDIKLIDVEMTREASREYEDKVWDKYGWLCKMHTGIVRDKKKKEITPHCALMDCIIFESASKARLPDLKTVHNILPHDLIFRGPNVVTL

Alpha-galactosidase (Coffea arabica), sequence (Q42656 whole entry, looked up): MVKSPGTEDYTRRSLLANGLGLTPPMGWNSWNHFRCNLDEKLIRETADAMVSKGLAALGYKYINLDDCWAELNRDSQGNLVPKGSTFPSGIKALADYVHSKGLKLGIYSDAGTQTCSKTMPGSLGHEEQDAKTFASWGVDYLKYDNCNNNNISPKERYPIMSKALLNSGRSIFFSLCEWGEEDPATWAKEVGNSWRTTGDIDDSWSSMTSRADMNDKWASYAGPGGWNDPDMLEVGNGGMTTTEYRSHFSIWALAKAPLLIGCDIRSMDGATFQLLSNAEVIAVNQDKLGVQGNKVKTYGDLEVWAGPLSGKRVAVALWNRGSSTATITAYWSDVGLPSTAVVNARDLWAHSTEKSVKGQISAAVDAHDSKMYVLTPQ
Voltage-gated inwardly rectifying potassium channel KCNH2 (Homo sapiens), sequence (Q12809 whole entry, looked up): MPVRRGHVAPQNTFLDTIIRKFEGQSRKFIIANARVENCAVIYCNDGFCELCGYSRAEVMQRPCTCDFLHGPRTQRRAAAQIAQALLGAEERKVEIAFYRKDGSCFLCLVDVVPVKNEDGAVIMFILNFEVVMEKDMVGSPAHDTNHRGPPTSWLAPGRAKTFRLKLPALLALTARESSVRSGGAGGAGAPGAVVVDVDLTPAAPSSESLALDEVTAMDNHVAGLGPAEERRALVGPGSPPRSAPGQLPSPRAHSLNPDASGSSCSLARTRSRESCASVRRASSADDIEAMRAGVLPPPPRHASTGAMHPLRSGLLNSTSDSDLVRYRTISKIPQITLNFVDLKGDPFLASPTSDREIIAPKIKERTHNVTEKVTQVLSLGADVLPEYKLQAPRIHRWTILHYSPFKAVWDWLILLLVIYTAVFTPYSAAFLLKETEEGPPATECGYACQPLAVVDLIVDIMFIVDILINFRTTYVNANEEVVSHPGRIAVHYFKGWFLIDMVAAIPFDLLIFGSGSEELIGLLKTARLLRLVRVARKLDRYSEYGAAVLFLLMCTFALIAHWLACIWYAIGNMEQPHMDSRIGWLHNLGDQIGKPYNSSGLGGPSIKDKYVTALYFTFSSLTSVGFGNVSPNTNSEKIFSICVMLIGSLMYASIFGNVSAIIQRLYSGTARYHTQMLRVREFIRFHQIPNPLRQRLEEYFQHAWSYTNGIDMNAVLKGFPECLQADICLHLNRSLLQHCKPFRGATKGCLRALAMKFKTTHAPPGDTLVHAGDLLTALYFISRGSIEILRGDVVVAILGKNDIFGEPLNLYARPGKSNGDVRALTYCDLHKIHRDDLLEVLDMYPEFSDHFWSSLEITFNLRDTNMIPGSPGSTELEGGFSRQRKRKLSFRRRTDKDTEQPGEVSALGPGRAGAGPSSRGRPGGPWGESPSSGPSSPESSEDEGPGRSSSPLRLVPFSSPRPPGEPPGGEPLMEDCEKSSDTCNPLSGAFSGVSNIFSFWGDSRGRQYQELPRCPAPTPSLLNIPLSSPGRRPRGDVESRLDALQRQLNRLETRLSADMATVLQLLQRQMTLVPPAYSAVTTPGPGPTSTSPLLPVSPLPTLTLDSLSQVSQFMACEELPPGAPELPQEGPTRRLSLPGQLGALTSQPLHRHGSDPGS

## Oc1ccc2ccccc2c1SSc1c(O)ccc2ccccc12
[1]
  outcome: inactive
[2]
  Potency: inactive
[3]
  Potency: inactive

## O=C(Nc1nc2cccc(-c3ccc(CN4CCS(=O)(=O)CC4)cc3)n2n1)C1CC1
[4]
  Potency: 38.5 µM (active)

## CCCCC[C@H](CC(=O)NO)C(=O)N[C@H](C(=O)N1CCC[C@H]1CO)C(C)C
[5]
  Potency: inactive
[1]
  outcome: inactive
[2]
  Potency: inactive

## C[C@H]1[C@H](O)O[C@@H]2O[C@@]3(C)CC[C@@H]4[C@H](C)CC[C@@H]1[C@@]24OO3
[4]
  Potency: 10 µM (active)
[6]
  Potency: 15.8 µM (active)

## CC(C)C[C@@H]1NC(=O)[C@H](Cc2ccccc2)N(C)C(=O)[C@H](C)NC(=O)c2ccccc2NC(=O)[C@H](Cc2ccc(O)cc2)N(C)C1=O
[4]
  Potency: 8.91 µM (active)

## CC(C=CC(=O)NO)=C[C@@H](C)C(=O)c1ccc(N(C)C)cc1
[4]
  Potency: 15.3 µM (active)

## O=Nc1c(-c2c(O)[nH]c3ccccc23)[nH]c2ccccc12
[7]
  outcome: inactive
[8]
  outcome: inactive
[2]
  Potency: inactive

## O[Si](CCCN1CCCCC1)(c1ccc(F)cc1)C1CCCCC1 (stereo unspecified)
[1]
  outcome: inactive
[9]
  Potency: 14.1 µM (active)
[2]
  Potency: inactive

## COc1ccc(-c2cc3ncc(C)n3c(Nc3ncccc3C(N)=O)n2)cc1OC
[1]
  outcome: inactive
[2]
  Potency: inactive

## CC1CNCCN1S(=O)(=O)c1cccc2cnccc12 (stereo unspecified)
[5]
  Potency: inactive
[1]
  outcome: inactive
[2]
  Potency: inactive

## CCC1=C[C@@H]2CN(C1)Cc1c([nH]c3ccccc13)[C@@](C(=O)OC)(c1cc3c(cc1OC)N(C)[C@@H]1[C@@](O)(C(=O)OC)[C@H](OC(C)=O)[C@]4(CC)C=CCN5CC[C@]31[C@@H]54)C2
[4]
  Potency: 0.306 µM (active)
[6]
  Potency: 0.217 µM (active)

## O=c1[nH]c(=O)n([C@H]2C[C@@H](O)[C@@H](CO)O2)cc1F
[4]
  Potency: 5.44 µM (active)
[6]
  Potency: 7.69 µM (active)

## O=C1NC2C(=CC(O)C(O)C2O)c2cc3c(cc21)OCO3 (stereo unspecified)
[4]
  Potency: 0.199 µM (active)
[6]
  Potency: 0.282 µM (active)

## CC(O)(C#Cc1ccc2c(c1)N(c1nc(N)ncc1Cl)CC2)c1nccs1 (stereo unspecified)
[4]
  Potency: 21.7 µM (active)
[6]
  Potency: 17.2 µM (active)
[10]
  Potency: inactive

## CN[C@@H]1C[C@H]2O[C@@](C)([C@H]1OC)n1c3ccccc3c3c4c(c5c6ccccc6n2c5c31)C(=O)N[C@H]4O
[4]
  Potency: 0.355 µM (active)
[6]
  Potency: 2.73 µM (active)

## CC[C@H]1OC(=O)[C@H](C)[C@@H](O[C@H]2C[C@@](C)(OC)[C@@H](O)[C@H](C)O2)[C@H](C)[C@@H](O[C@@H]2O[C@H](C)C[C@H](N(C)C)[C@H]2O)[C@](C)(O)C[C@H](C)C(=NOCOCCOC)[C@H](C)[C@@H](O)[C@]1(C)O
[4]
  Potency: inactive
[6]
  Potency: inactive

## O=C(c1ccc(F)c(F)c1Nc1ccc(I)cc1F)N1CC(O)([C@H]2CCCCN2)C1
[4]
  Potency: 8.63 µM (active)
[6]
  Potency: 3.06 µM (active)

## C=C1C(=O)O[C@@H]2C[C@@H](C)[C@@H]3C=CC(=O)[C@@]3(C)[C@@H](OC(C)=O)[C@H]12
[4]
  Potency: 4.47 µM (active)
[6]
  Potency: 4.47 µM (active)

## O=C(O)CO.[NH2-].[NH2-].[Pt+2]
[4]
  Potency: inactive
[6]
  Potency: inactive

## O=C1NC(=O)[C@@H](c2cn3c4c(cccc24)CCC3)[C@H]1c1c[nH]c2ccccc12
[4]
  Potency: 2.17 µM (active)
[6]
  Potency: 4.32 µM (active)

## C#C[C@]1(O)CC[C@H]2[C@H]3CCc4cc(OC)ccc4[C@H]3CC[C@@]21C
[4]
  Potency: 13.7 µM (active)
[6]
  Potency: 24.3 µM (active)
[10]
  Potency: 27.3 µM (active)
